From PubChem BioAssay (NCATS) come the findings set out here.

For experiment [1], the target named is Rap guanine nucleotide exchange factor 3 (Homo sapiens) (UniProt O95398). The experiment can be described thus: Confirmatory qHTS for antagonist of cAMP-regulated guanine nucleotide exchange factor 3 (EPAC1) (AID 1645880). Also: nearly all actives have a fitted effect of over 55% in size. Also: potency is read from the fitted curve at half-maximal effect. A digest of the protocol:
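Nucleotide exchange uses 100 nM EPAC1, 250 nM RAP1B-BODIPY-GDP and 50 uM GDP, with compounds in a concentration-titration series. After 5 min at room temperature, fluorescence (480 nm ex/540 nm em) is read every 5 min for 30 min. Data are normalized to control ATA and DMSO.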
For orientation: Quantitative high-throughput screening tests each substance at several concentrations.

For experiment [2] the target is unchanged. The experiment can be described thus: Confirmatory qHTS for agonist of cAMP-regulated guanine nucleotide exchange factor 3 (EPAC1) (AID 1645881).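 Also: EPAC1 catalysed release of BODIPY-GDP from Rap1B seen as fluorescence loss; 100% = effect of cAMP agonist control; nearly all actives have a fitted effect of over 75% in size.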
Experiment [3] addresses Rap guanine nucleotide exchange factor 4 (Homo sapiens) (UniProt Q8WZA2). The experiment can be described thus: Confirmatory qHTS for agonist of cAMP-regulated guanine nucleotide exchange factor 4 (EPAC2) (AID 1645884).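 Also: nucleotide exchange releases bodipy-GDP from Rap1 and this lowers its fluorescence; % is scaled to controls: 0 for no effect and ±100 for the full control effect; nearly all actives have a fitted effect of over 65% in size.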
The target is the same in experiment [4]. The experiment can be described thus: Confirmatory qHTS for antagonist of cAMP-regulated guanine nucleotide exchange factor 4 (EPAC2) (AID 1645885). Also: nearly all actives have a fitted effect of over 25% in size. Also: potency is read from the fitted curve at half-maximal effect. As to activity change, negative = inhibition: % is scaled to controls: 0 for no effect and ±100 for the full control effect.
Experiment [5] concerns the target Rap guanine nucleotide exchange factor 3 (Homo sapiens) (UniProt O95398). The experiment can be described thus: Counterscreen qHTS for antagonist of cAMP-regulated guanine nucleotide exchange factor 3 (EPAC1) (AID 1645888). Also: potency is read from the fitted curve at half-maximal effect.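 As to activity change, negative = inhibition: fluorescence loss as bound BODIPY-GDP is released from Rap1B; % of control where 0% means no effect.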 A digest of the protocol: (§1)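 Rap1B–BODIPY-GDP (250 nM) with 50 uM GDP; compounds pin-transferred to 9.74 nM–152 uM final (activator) or from 7.32 nM upwards (inhibitor). Fluorescence Ex/Em 480/540 nm read at 5 and 30 min, then after adding cAMP or buffer, at room temperature.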

Experiment [6] shares this target. The experiment can be described thus: Counterscreen qHTS for agonist of cAMP-regulated guanine nucleotide exchange factor 3 (EPAC1) (AID 1645889). Also: % of control where 0% means no effect; nearly all actives have a fitted effect of over 40% in size. Summed up:
as §1
In general terms: Counterscreens check selectivity or assay interference.

SMILES strings stand for the structures. Records with an inconclusive call do not appear. Unmarked numbers belong to inactive results. Active and inactive are the calls of the source. Calls follow the shape of the dose curve; as a rule, active = well fitted curve in the direction sought with a large enough effect; inconclusive = small, poorly fitted or top-dose-only effect, or another doubt; inactive = no such curve, though single readings can be large; an effect the other way counts as inactive or inconclusive.

Sequence of Rap guanine nucleotide exchange factor 4 (Homo sapiens) (Q8WZA2 whole entry, looked up): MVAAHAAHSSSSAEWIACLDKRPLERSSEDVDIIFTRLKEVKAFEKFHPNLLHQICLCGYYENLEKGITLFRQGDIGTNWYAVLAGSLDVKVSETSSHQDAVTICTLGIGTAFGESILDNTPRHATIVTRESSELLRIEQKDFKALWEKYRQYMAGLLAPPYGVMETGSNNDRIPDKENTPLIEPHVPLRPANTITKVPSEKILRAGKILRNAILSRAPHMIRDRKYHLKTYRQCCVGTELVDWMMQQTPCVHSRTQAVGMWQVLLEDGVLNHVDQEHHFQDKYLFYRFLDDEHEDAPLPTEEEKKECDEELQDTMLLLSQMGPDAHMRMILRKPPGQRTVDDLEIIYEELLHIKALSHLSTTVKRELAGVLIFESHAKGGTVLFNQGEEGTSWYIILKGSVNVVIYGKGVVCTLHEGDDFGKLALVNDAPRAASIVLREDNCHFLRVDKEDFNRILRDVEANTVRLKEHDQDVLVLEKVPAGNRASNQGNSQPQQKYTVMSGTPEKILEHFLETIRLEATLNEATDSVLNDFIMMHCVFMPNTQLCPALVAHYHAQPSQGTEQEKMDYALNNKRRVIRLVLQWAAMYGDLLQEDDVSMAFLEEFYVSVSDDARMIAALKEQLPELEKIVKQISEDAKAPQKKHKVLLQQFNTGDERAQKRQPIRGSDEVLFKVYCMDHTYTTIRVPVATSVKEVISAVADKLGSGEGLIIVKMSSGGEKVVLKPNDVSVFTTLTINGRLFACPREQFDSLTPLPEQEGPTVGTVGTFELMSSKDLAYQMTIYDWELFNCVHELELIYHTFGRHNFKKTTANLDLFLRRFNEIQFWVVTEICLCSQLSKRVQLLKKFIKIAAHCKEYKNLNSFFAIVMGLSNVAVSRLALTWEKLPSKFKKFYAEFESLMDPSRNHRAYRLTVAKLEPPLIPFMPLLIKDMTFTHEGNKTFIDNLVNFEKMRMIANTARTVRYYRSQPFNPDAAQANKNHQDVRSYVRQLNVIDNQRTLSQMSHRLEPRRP
Sequence of Rap guanine nucleotide exchange factor 3 (Homo sapiens) (O95398 whole entry, looked up): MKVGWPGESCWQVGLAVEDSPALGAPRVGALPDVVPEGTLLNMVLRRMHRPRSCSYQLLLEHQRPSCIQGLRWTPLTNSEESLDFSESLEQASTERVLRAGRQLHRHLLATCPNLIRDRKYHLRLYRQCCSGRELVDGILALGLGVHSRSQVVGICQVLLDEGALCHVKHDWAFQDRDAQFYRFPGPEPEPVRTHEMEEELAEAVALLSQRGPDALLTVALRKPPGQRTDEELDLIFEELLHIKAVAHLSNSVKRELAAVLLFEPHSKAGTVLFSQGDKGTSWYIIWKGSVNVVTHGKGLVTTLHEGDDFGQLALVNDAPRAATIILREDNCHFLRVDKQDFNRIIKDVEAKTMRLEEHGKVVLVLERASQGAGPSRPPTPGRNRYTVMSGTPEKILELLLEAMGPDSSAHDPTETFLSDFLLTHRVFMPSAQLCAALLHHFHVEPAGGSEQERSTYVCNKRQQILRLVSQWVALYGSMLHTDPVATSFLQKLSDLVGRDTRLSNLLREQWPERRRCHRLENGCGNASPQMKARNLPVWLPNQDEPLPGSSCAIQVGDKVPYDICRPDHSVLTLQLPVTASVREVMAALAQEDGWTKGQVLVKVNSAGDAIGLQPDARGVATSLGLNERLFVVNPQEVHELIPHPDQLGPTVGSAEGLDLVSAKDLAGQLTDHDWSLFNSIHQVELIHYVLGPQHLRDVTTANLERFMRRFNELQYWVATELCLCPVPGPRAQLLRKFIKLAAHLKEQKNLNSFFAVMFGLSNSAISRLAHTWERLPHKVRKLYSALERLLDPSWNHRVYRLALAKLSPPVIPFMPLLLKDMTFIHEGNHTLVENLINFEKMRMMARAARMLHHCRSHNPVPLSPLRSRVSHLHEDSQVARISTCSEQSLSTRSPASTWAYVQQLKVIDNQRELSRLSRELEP

`CCOC(=O)c1ccc(NC(=O)CSc2nc(=O)n3cccc(C)c3n2)cc1`: the Potency result in experiment [1], in experiment [2], in experiment [3], in experiment [4], in experiment [5] and in experiment [6] was “inactive” throughout.
In the case of `CCOc1c(OC)cccc1C1CC(=O)Nc2cc3c(cc21)OCCO3` (stereo unspecified), the Potency result in experiment [1], in experiment [2], in experiment [3], in experiment [4], in experiment [5] and in experiment [6] was “inactive” in each case.
For `Cc1ccccc1C(=O)/C(C#N)=N/Nc1c(C)n(C)n(-c2ccccc2)c1=O`, the Potency in experiment [1] was 42.6 µM (active); in experiment [4], 67.5 µM (active); in experiment [5], 79.4 µM (active). In addition, the Potency entry in experiment [2], in experiment [3] and in experiment [6] was “inactive” in each case.
For the molecule `CC(=O)Oc1c(Sc2ccccc2[N+](=O)[O-])c(C)nn1C(C)(C)C`, the Potency in experiment [1] is 42.6 µM (active). Further, the Potency entry in experiment [2], in experiment [3], in experiment [4], in experiment [5] and in experiment [6] was “inactive” in each case.
`C(=N\N1CCN(C(c2ccccc2)c2ccccc2)CC1)/c1ccc2c(c1)OCO2`: the Potency entry in experiment [1], in experiment [2], in experiment [3], in experiment [5] and in experiment [6] was “inactive” throughout. Further, the Potency in experiment [4] was 84.9 µM (active).
As for `C=CCOC(=O)C1=C(C)Nc2nnnn2C1c1cccs1` (stereo unspecified), the Potency entry in experiment [1], in experiment [2], in experiment [3], in experiment [4], in experiment [5] and in experiment [6] was “inactive” in each case.
For `CCOC(=O)c1ccccc1NC(=S)N1CCC(N2CCCCC2)CC1`, the Potency result in experiment [1], in experiment [2], in experiment [3], in experiment [4], in experiment [5] and in experiment [6] was “inactive” throughout.
In the case of `Cc1cccc(C2c3[nH]c4ccccc4c3CCN2Cc2cccn2-c2ncccn2)c1` (stereo unspecified), the Potency entry in experiment [1], in experiment [2] and in experiment [4] was “inactive” each time. For the same molecule, the activation was -1.28% [at 17.1 µM, percent relative to cAMP agonist control] in experiment [3] and 17.6% [at 30.8 µM] in experiment [6]. The activity change, negative = inhibition in experiment [5] was -4.15% [at 30.8 µM].
With `Cc1ccc(NC(=O)c2ccc(CN3CC(=O)N4CCCCC4C3=O)cc2)c(C)c1` (stereo unspecified), the Potency result in experiment [1], in experiment [2], in experiment [3], in experiment [4], in experiment [5] and in experiment [6] was “inactive” throughout.
As to `O=C(CSc1nnc(CCc2ccccc2)n1-c1ccc(Cl)cc1)NCc1ccccc1`, the Potency result in experiment [1], in experiment [2], in experiment [3], in experiment [4], in experiment [5] and in experiment [6] was “inactive” in each case.
On to `CCNC(C(=O)c1c[nH]c2c(CC)cccc12)c1ccccc1` (stereo unspecified), for which the Potency result in experiment [1], in experiment [2], in experiment [3], in experiment [4], in experiment [5] and in experiment [6] was “inactive” each time.
Take `COc1ccc(C2=CC(=O)C[C@H](COCc3ccccc3)N(C(=O)OC(C)(C)C)O2)cc1`: the Potency entry in experiment [1], in experiment [2], in experiment [3], in experiment [4], in experiment [5] and in experiment [6] was “inactive” in each case.
Regarding `CCOc1cc(-c2nnc(NC(=O)C3=COCCO3)o2)cc(OCC)c1OCC`, the Potency result in experiment [1], in experiment [2] and in experiment [4] was “inactive” each time. Moreover, the activation in experiment [3] is -6.21% [at 17.1 µM, percent relative to cAMP agonist control]; in experiment [6] it was 5.03% [at 30.8 µM]. Further, the activity change, negative = inhibition in experiment [5] was 3.19% [at 30.8 µM].
In the case of `Cc1ccc(Cl)cc1NC(=O)c1ccccc1OCC(=O)Nc1ccc(Cl)cc1`, the Potency result in experiment [1], in experiment [2] and in experiment [4] was “inactive” in each case. The activation in experiment [3] was 0.829% [at 17.1 µM, percent relative to cAMP agonist control]; in experiment [6] it was 12.9% [at 30.8 µM]. For the same molecule, in experiment [5], the activity change, negative = inhibition was -9.99% [at 30.8 µM].
On to `CC(OC(=O)CN1C(=O)COc2ccccc21)C(=O)NCc1ccc(F)cc1` (stereo unspecified), for which the Potency result in experiment [1], in experiment [2], in experiment [3], in experiment [4], in experiment [5] and in experiment [6] was “inactive” throughout.
With `CC(=O)Nc1nc(C)c(Oc2ccc(Cl)cc2Cl)c(=O)[nH]1`, the Potency result in experiment [1], in experiment [2] and in experiment [4] was “inactive” in each case. The activation is 0% [at 17.1 µM, percent relative to cAMP agonist control] in experiment [3] and 7.36% [at 30.8 µM] in experiment [6]. Also, the activity change, negative = inhibition in experiment [5] was -5.48% [at 30.8 µM].
Regarding `O=C(Nc1ccc(Cl)cc1C(=O)O)c1ccc2c(c1)C(=O)N(Cc1ccco1)C2=O`, the Potency in experiment [1] is 39.8 µM (active). Also, the Potency entry in experiment [2] and in experiment [4] was “inactive” each time. For the same molecule, the activation in experiment [3] is -2.6% [at 17.1 µM, percent relative to cAMP agonist control]; in experiment [6], 16.2% [at 30.8 µM]. Also, the activity change, negative = inhibition in experiment [5] is -16.1% [at 30.8 µM].
For the molecule `CCCc1[nH]nc2c1C(c1cccnc1)C(C#N)=C(N)O2` (stereo unspecified), the Potency result in experiment [1], in experiment [2] and in experiment [4] was “inactive” throughout. Also, the activation in experiment [3] is 5.78% [at 17.1 µM, percent relative to cAMP agonist control]; in experiment [6], -0.109% [at 30.8 µM]. Moreover, the activity change, negative = inhibition in experiment [5] was -9.67% [at 30.8 µM].
Turning to `O=C(COC(=O)c1cccc(-n2cnnn2)c1)c1ccc(F)cc1`, the Potency result in experiment [1], in experiment [2] and in experiment [4] was “inactive” in each case. In addition, the activation in experiment [3] was 8.21% [at 17.1 µM, percent relative to cAMP agonist control]; in experiment [6], 4.41% [at 30.8 µM]. The activity change, negative = inhibition in experiment [5] is -3.01% [at 30.8 µM].
In the case of `O=C(/C=C/c1ccc([N+](=O)[O-])cc1)Nc1cccc(C(=O)Nc2ccccc2C(=O)O)c1`, the Potency in experiment [1] is 22.4 µM (active). Further, the Potency entry in experiment [2] and in experiment [4] was “inactive” in each case. For the same molecule, the activation in experiment [3] was -2.89% [at 17.1 µM, percent relative to cAMP agonist control]; in experiment [6], 4.73% [at 30.8 µM]. Also, the activity change, negative = inhibition in experiment [5] is 0.771% [at 30.8 µM].
Consider `CCOC(=O)C1CCCN(c2c(NCCN3CCCCC3C)c(=O)c2=O)C1` (stereo unspecified), for which the Potency entry in experiment [1], in experiment [2], in experiment [3], in experiment [4], in experiment [5] and in experiment [6] was “inactive” in each case.
